Source: PubChem BioAssay (Tox21)
Results filed as inconclusive are left out. Entries that show only a call come without a potency. A number with no mark means an inactive call. Activity calls are given as the source filed them. The call rests on the fitted dose curve.

Assay: p53 small molecule agonists, cell-based qHTS assay with human liver microsomes (AID 1963577);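 further: p53 response element beta-lactamase reporter cells with liver microsomes plus NADPH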
Method in brief: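 Metabolically competent format: test substances, human liver microsomes and NADPH (both 0.5 mg/mL final) incubated with p53RE-bla cells 16 h at 37 C. Beta-lactamase reporter signal then quantified by fluorescence.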

Compound | Potency | activation
O=[N+]([O-])c1cc(C2CCCCC2)c(O)c([N+](=O)[O-])c1 | inactive | –
O=C(Nc1cccc(C(F)(F)F)c1)c1cc(Br)cc(Br)c1O | inactive | –
CCN(CC)c1ccc2c(c1)Oc1cc(N(CC)CC)ccc1C21OC(=O)c2ccccc21 | inactive | –
CNCC(O)c1ccc(O)c(O)c1 (stereo not drawn) | inactive | –
CCOCN(C(=O)CS(=O)(=O)O)c1c(C)cccc1CC | inactive | –
CCN1CCN(C(=O)N[C@@H](C(=O)N[C@@H]2C(=O)N3C(C(=O)O)=C(CSc4nnnn4C)CS[C@H]23)c2ccc(O)cc2)C(=O)C1=O | inactive | –
O=S(=O)(O)c1cc(S(=O)(=O)O)c2ccc3c(S(=O)(=O)O)cc(S(=O)(=O)O)c4ccc1c2c43 | – | -0.621% [at 13.5 µM]
C=CC(=O)OCCn1c(=O)n(CCOC(=O)C=C)c(=O)n(CCOC(=O)C=C)c1=O | inactive | –
Nc1ccc(F)cc1F | inactive | –
CCCCCCCCOC(=O)c1cc(O)c(O)c(O)c1 | inactive | –
CC=O | inactive | –
O=C(Cl)c1ccc(F)c(Cl)c1 | inactive | –
C=COCCOCCOC=C | inactive | –
COC(=O)c1ccc(C(=O)O)cc1 | inactive | –
Cc1[nH]cnc1C[C@H]1CCc2c(C)c3ccccc3n2C1=O | inactive | –
c1coc(Cn2cccc2)c1 | inactive | –
C[C@]12CCC(=O)C=C1C=C[C@@H]1[C@@H]2CC[C@@]2(C)[C@H]1CC[C@@]21CCC(=O)O1 | inactive | –
Cc1cc(O)c(C(C)C)cc1Cl | inactive | –
CC(C)COCC(CN(Cc1ccccc1)c1ccccc1)N1CCCC1 (stereo not drawn) | inactive | –
O=C(Nc1ccc(Cl)c(Cl)c1)c1cc(Cl)cc(Cl)c1O | inactive | –
CC(NCCC(c1ccccc1)c1ccccc1)c1ccccc1 (stereo not drawn) | inactive | –
COc1cccc2c1C(=O)c1c(O)c3c(c(O)c1C2=O)C[C@@](O)(C(=O)CO)C[C@@H]3O[C@H]1C[C@H](N)[C@H](O[C@@H]2CCCCO2)[C@H](C)O1 | inactive | –
Cc1ccc(S(=O)(=O)C(I)I)cc1 | inactive | –
